Over roughly 110,000 compounds, “z-score” has its median near -0.1; the highest 2% begin near 2. The full list was thinned out, with the highest values kept by preference. The source made the active and inactive calls.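 The calls were made as follows: active = z-score in the third read window above 3 or below -3; inactive = the rest.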
These compounds were tested against Metabotropic glutamate receptor 8 (Rattus norvegicus) (UniProt P70579) (assay: mGluR8 Gi/Go-coupled signaling modulation – cell-based, rat, thallium flux, HTS, primary screen (AID 488969)). Settings: HEK293 rat mGluR8, GIRK (G protein-gated inwardly rectifying potassium channel) thallium flux, FluoZin2; at 10 µM; stronger effect = higher value; submaximal glutamate (EC20) added with thallium.
Chain of Metabotropic glutamate receptor 8 (Rattus norvegicus) (P70579 whole entry, looked up): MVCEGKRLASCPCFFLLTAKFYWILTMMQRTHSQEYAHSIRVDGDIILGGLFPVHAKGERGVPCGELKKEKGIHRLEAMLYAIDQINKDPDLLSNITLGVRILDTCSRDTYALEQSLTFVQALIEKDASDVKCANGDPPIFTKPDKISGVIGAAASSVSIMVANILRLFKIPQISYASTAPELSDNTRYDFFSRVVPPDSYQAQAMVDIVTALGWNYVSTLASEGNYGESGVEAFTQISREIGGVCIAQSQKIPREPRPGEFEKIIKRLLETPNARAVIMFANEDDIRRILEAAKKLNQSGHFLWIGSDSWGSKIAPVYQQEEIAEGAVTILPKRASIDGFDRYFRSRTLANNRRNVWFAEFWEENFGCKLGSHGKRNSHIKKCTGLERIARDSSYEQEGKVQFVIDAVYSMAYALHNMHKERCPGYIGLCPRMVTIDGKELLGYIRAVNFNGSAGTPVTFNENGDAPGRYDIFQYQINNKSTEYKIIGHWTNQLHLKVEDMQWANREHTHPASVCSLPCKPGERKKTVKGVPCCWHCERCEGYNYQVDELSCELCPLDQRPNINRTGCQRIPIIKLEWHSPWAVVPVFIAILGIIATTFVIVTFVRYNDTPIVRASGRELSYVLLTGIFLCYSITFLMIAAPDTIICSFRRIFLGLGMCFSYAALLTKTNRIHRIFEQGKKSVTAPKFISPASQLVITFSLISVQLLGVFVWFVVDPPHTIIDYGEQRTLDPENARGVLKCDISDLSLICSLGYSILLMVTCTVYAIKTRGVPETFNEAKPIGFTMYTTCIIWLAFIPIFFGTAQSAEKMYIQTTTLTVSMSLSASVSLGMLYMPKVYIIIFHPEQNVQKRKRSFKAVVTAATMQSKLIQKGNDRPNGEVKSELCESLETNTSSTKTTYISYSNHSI

SMILES	z-score
CCOC(=O)C1(C(=O)OCC)CC1c1ccccc1 (configuration not stated)	-0.0513
O=c1c2c(nc3c(-c4ccccc4)c[nH]n13)CCCC2	3.66 (active)
O=C(c1ccc(Cl)cc1)c1cnc2ccccn12	-0.0464
Cc1c(NC(=O)COC(=O)C(c2ccc(Cl)cc2)C(C)C)c(=O)n(-c2ccccc2)n1C (configuration not stated)	-0.457
CCCc1nn(C(=O)c2ccccc2)c2c1C(=O)CC(C)(C)C2	0.0989
O=C(c1cc2ccccc2c(=O)o1)N1CCCC1	0.79
O=C(O)C(Cc1c[nH]c2ccccc12)NS(=O)(=O)c1cccc2nsnc12 (configuration not stated)	0.00264
COc1ccc(/C=N/n2c(N)nc(-c3ccccc3)c2-c2ccccc2)cc1	-0.377
CCN(CC)C(=O)CSc1nc2ncccc2[nH]1	1.1
COc1ccc2cnn(Cc3ccccc3)c(=O)c2c1OC	0.037
CCCCn1c(-c2csc3ccccc23)n[nH]c1=S	2.3
Cc1ccc(C)c(NC(=O)c2cnn3ccccc23)c1	-0.0235
COc1cccc(-c2nnc(-c3ccc(C(F)(F)F)cc3)o2)c1	-0.245
COCCNC(=O)c1cc2c(=O)n(C)c3ccccc3c2n1C	-0.524
Cc1nc2ccccc2nc1OCC(=O)N1CCN(c2ccccc2)CC1	-0.273
CN1CCN(C2=CC(=O)OC23CCCCC3)CC1	0.371

SMILES	z-score
COC(=O)c1cccc(NC(=S)Nc2cccc(Cl)c2C)c1	0.445
NS(=O)(=O)c1ccc(CCN2C(=O)/C(=C\c3ccc(Cl)cc3)SC2=S)cc1	0.283
CC(CCc1ccccc1)NC(=O)Cc1ccc([N+](=O)[O-])cc1 (configuration not stated)	-1.51
Cc1ccccc1C(=O)Oc1ccc(Br)cc1C(=S)N1CCCC1	-0.342
COc1ccc(C)cc1NC(=O)C(=O)NNC(=O)c1ccco1	4.89 (active)
C=CCN1CCN(C(c2ccc(Cl)cc2)c2nnnn2CCc2ccc(OC)c(OC)c2)CC1 (configuration not stated)	2.29
CC(C)Sc1nc(C(F)(F)F)cc(=O)n1-c1ccccc1	0.426
Cc1sc2nc(CN3CCCC3)nc(N3CCC(C(N)=O)CC3)c2c1C	-0.212
COc1ccc(O)c(/C=N\NC(=O)CCn2nnc3ccccc32)c1	-0.125
O=C(O)C1C2C=CC(C2)C1C(=O)NCCc1cccc(Cl)c1 (configuration not stated)	6.03 (active)
CCNC(=S)NN(c1ccccc1)c1ccccc1	0.837
CC1(C)Cc2nc3sc4c(SCC(=O)NC(c5ccccc5)c5ccccc5)ncnc4c3cc2CO1	0.0674
CCC(=O)NC(=S)Nc1ccc(NC(=O)COc2ccccc2)cc1	0.0565
CCOC(=O)c1c(C)n(C)c2ccc(O)c(CN(C)C)c12	2
Cc1cc(C)n(-c2cc(N3CCN(S(=O)(=O)c4ccc5ccccc5c4)CC3)ccc2[N+](=O)[O-])n1	-0.296
COc1ccc(NC(=O)CSc2nnc(Cc3cccn3C)n2-c2ccc(C)cc2)cc1OC	2.03

From PubChem BioAssay AID488969 (Vanderbilt High Throughput Screening Facility, 2010)
